Here are results for 40 compounds from PubChem BioAssay (Tox21).

Inconclusive results are not listed. A call without a number means that no potency is given here. The source made the active and inactive calls. Calls follow the shape of the dose curve; as a rule, active = well fitted activation curve with a large enough effect in the repeat runs; inconclusive = weak or mixed curves; inactive = flat fitted curve, though single readings scatter.
Potency is read from the fitted curve at half-maximal effect.

The experiment can be described thus: A CellTox Green Cytotoxicity Assay to monitor cytotoxicity in HepG2 cells - 16 hour (AID 1224876). Also: nearly all actives have a fitted effect of over 45% in size. The settings on record: CellTox Green fluorescence; series mostly up to 76.8 µM. An excerpt:
National Center for Advancing Translational Sciences [NCATS]
NIH Chemical Genomics Center [NCGC]
U.S. Environmental Protection Agency [EPA]
National Institutes of Environmental Health Sciences [NIEHS]
National Toxicology Program [NTP]
Cell-based models are critical for drug discovery. Determining the natural cytotoxic effects resulting from test compounds is an essential research activity. A CellTox Green Cytotoxicity Assay to monitor cytotoxicity in real time of continues cell culture during 40 hours of the compound treatment was used to screen Tox21 10K library compounds in HepG2 cells. CellTox Green Cytotoxicity Assay is a nonlytic, homogeneous, biofluorescent method to measure cytotoxicity in cell culture after experimental manipulation. The assay system uses a proprietary asymmetric cyanine dye that is excluded from viable cells but preferentially stains the dead cell's DNA. […] Viable cells produce no appreciable increases in fluorescence. Therefore, the fluorescence signal produced by the binding interaction with dead cell DNA is proportional to cytotoxicity.
The mixture of HepG2 cell suspension and reagents were dispensed at 600cells/6 ul/well in 1536-well tissue culture treated black solid bottom plates using a Multidrop dispenser. After the assay plates were incubated at a 37 C/5% CO2 incubator for 5 hours, 23 nL of compounds dissolved in DMSO, positive and negative controls was transferred to the assay plate by a pintool work station. The plates were incubated at 37 C for 40 hours. The fluorescence intensity were measured at 0h, 8h, 16h, 24h, 32h and 40h time points using ViewLux plate reader during compound treatment.
For `O=[N+]([O-])c1ccc(O/N=C/c2cc(Br)c(O)c(Br)c2)c([N+](=O)[O-])c1`, the Potency entry is “inactive”.

Turning to `CC(C)C(O)(c1ccc(OC(F)(F)F)cc1)c1cncnc1` (stereo not given), the Potency result is “inactive”.

Regarding `O=C(O)CCC(=O)C(=O)O`, the Potency entry is “inactive”. For `CN1C(=O)N(c2ccccc2Br)Cc2cnc(Nc3ccc4c(c3)OCC(CO)O4)nc21` (stereo not given) the value was “inactive”; for `O=Cc1c2ccccc2c(Cl)c2ccccc12`, “inactive”; for `CCCCCCCCCCCCCCN(CCO)CCO`, 49 µM (active). For `CCOC(=O)/C=C/C(=O)OCC` the value was “inactive”; for `Cc1ccco1`, “inactive”; for `CCCCCC[C@@H](O)C/C=C\CCCCCCCC(=O)OCC(O)CO` (stereo not given in full), “inactive”. For `C(=C\c1ccccc1)/c1ccccc1` the value was “inactive”; for `Cc1ccc(CO)cc1`, “inactive”. `CN(C)CCN1C(=O)c2ccccc2N(C)c2ccccc21`: the Potency entry was “inactive”. `COc1ccccc1N1CCN(CCCCNC(=O)c2ccc(-c3ccc(C(C)=O)cc3)cc2)CC1`: the Potency result is “inactive”. For `CNC(=O)c1cnn(-c2nc(N)c3ncn([C@@H]4O[C@H](CO)[C@@H](O)[C@H]4O)c3n2)c1` the value was “inactive”; for `CN(C)CCC=C1c2ccccc2C=Cc2ccccc21`, 23.9 µM (active); for `C[C@@H]1CN(CCCn2c3ccccc3c3ccccc32)C[C@H](C)N1`, 26.8 µM (active).

For the compound `CCCCCC[C@@H](O)C/C=C\CCCCCCCC(=O)O`, the Potency entry was “inactive”. Regarding `NNC(=O)CP(=O)(c1ccccc1)c1ccccc1`, the Potency result is “inactive”. As for `Cc1c(C)c2c(c(C)c1OC(=O)CCC(=O)OCCO)CC[C@@](C)(CCC[C@H](C)CCC[C@H](C)CCCC(C)C)O2`, the entry is “inactive”; as for `O=C1c2ccccc2C(=O)C1c1ccc(Br)cc1`, “inactive”. For `OCCN1CCN(CCCN2c3ccccc3Sc3ccc(Cl)cc32)CC1` the value was 21.3 µM (active). For `Oc1c(I)cc(I)c2cccnc12` the value was “inactive”; for `NC1[C@H]2CN(c3nc4c(cc3F)c(=O)c(C(=O)O)cn4-c3ccc(F)cc3F)C[C@@H]12` (stereo not given in full), “inactive”. Turning to `Cc1ccc2c(Br)cc(Br)c(O)c2n1`, the Potency result is “inactive”. For `CC1(C)S[C@@H]2[C@H](NC(=O)C(c3ccccc3)S(=O)(=O)O)C(=O)N2[C@H]1C(=O)O` (stereo not given in full) the value was “inactive”. For `Oc1ccc(Cl)c2cccnc12` the value was “inactive”; for `CO[C@]1(NC(=O)CSC(F)F)C(=O)N2C(C(=O)O)=C(CSc3nnnn3CCO)CO[C@H]21`, “inactive”; for `CCOC(=O)C1=C(C)NC(C)=C(C(=O)OC)C1c1cccc(Cl)c1Cl` (stereo not given), “inactive”.

For `C=CCc1ccccc1OCC(O)CNC(C)C` (stereo not given), the Potency entry was “inactive”. For `CC(=O)c1ccc([N+](=O)[O-])cc1` the value was “inactive”. As for `CN1C(=O)c2ccccc2C1=O`, the entry is “inactive”. For `O=C=Nc1cccc(C(F)(F)F)c1` the value was “inactive”; for `CC(C)(c1ccccc1)c1ccccc1`, “inactive”. Regarding `O=C(O)CCCCCCCCCCCBr`, the Potency entry is “inactive”. For `Brc1cc(Br)c(Oc2cc(Br)c(Br)cc2Br)cc1Br` the value was “inactive”; for `C[C@@H]1CC(=O)NN=C1c1ccc(NN=C(C#N)C#N)cc1`, “inactive”. For `O=C(O)c1ccc(OCCCOc2ccc(C(=O)O)cc2)cc1` the value was “inactive”; for `COc1cc(C(=O)NCCCCCC(=O)O)cc(OC)c1OC`, “inactive”. As for `N#CCCN(CCO)CCO`, the Potency result was “inactive”. As for `c1csc(SSc2cccs2)c1`, the entry is “inactive”.
